# Experimental data from PubChem BioAssay (NCI).
# The panel holds about 83,000 compounds, 20% with a hit somewhere; the sample as a whole holds those more often.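 Method: cells in 96-well plates; compound added at one concentration; 48 h incubation; percent growth measured; values under 10 scored active.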 Values without a mark were called inactive. The source made the active and inactive calls.
# How the values were obtained:
# Assay in all cases: NCI-60 one-dose screen, 48 h (100 = growth as untreated, 0 = no growth, -100 = all killed)
# Conditions in all cases: 10 µM unless noted
# SK-MEL-2 melanoma = system: SK-MEL-2 melanoma
# EKVX NSCLC = system: EKVX NSCLC
# SN12C renal = system: SN12C renal
# UO-31 renal = system: UO-31 renal
# TK-10 renal = system: TK-10 renal
# ACHN renal = system: ACHN renal
# CAKI-1 renal = system: CAKI-1 renal
# A498 renal = system: A498 renal
# CCRF-CEM leukemia = system: CCRF-CEM leukemia
# MOLT-4 leukemia = system: MOLT-4 leukemia
# SR leukemia = system: SR leukemia
# RPMI-8226 leukemia = system: RPMI-8226 leukemia
# OVCAR-8 ovarian = system: OVCAR-8 ovarian
# OVCAR-5 ovarian = system: OVCAR-5 ovarian
# OVCAR-4 ovarian = system: OVCAR-4 ovarian
# SK-OV-3 ovarian = system: SK-OV-3 ovarian
# IGROV1 ovarian = system: IGROV1 ovarian
# OVCAR-3 ovarian = system: OVCAR-3 ovarian
# HS 578T breast = system: HS 578T breast
# NCI/ADR-RES ovarian = system: NCI/ADR-RES ovarian
SMILES,growth (SK-MEL-2 melanoma),growth (EKVX NSCLC),growth (SN12C renal),growth (UO-31 renal),growth (TK-10 renal),growth (ACHN renal),growth (CAKI-1 renal),growth (A498 renal),growth (CCRF-CEM leukemia),growth (MOLT-4 leukemia),growth (SR leukemia),growth (RPMI-8226 leukemia),growth (OVCAR-8 ovarian),growth (OVCAR-5 ovarian),growth (OVCAR-4 ovarian),growth (SK-OV-3 ovarian),growth (IGROV1 ovarian),growth (OVCAR-3 ovarian),growth (HS 578T breast),growth (NCI/ADR-RES ovarian)
Clc1ccc(-c2cn3ccsc3n2)c(Cl)c1Cl,88.6%,65.2%,77.9%,70.1%,105%,90.1%,71.8%,76.7%,93.6%,80.4%,49.9%,67.5%,95.7%,88.5%,74.1%,118%,77.2%,93.3%,84.3%,99.6%
O=C(Cn1nnc2ccccc21)N/N=C/c1ccccc1F,102%,106%,83.9%,87%,107%,106%,97.9%,85.5%,103%,104%,96.8%,101%,95.2%,108%,110%,98.2%,109%,108%,–,109%
CCn1cc(CNc2ccc(C(=O)Nc3cc4cc(OC)c(OC)cc4c(C)n3)cc2)c(C)n1,11.5%,59.7%,67%,22.4%,49%,36.1%,30.1%,93.6%,11.8%,9.9% (active),32.8%,-0.529% (active),1.1% (active),72.9%,25%,86.8%,56.1%,33.7%,–,13.4%
O=C(CCC(=O)c1nc2ncccc2[nH]1)NN1C(=O)CSC1c1ccc(Cl)cc1 (stereo not given),106%,100%,97%,70.7%,126%,97.4%,84.2%,111%,83.8%,106%,55.9%,87.1%,101%,106%,94.1%,100%,86.7%,98.7%,101%,100%
O=C(CSc1nc2ccc([N+](=O)[O-])cc2[nH]1)Nc1ccc(Br)cc1,42.2%,50%,46.1%,41%,94.5%,52.6%,39.6%,30.9%,39.1%,26.6%,22.9%,6.95% (active),52.5%,85.7%,34.4%,44.7%,63.8%,39.3%,78.7%,59.3%
Nc1c(C(=O)O)cc(Cl)cc1[N+](=O)[O-],110%,103%,93.9%,79.3%,118%,96.5%,111%,100%,78.6%,94.2%,109%,104%,92.7%,90.4%,99.5%,101%,100%,105%,–,97.8%
CC1=CCC[C@@H]2C1(C)CC[C@H](C)[C@@]2(C)CC1=CC(=O)C(SC(C)(C)C)=CC1=O (stereo not given in full),97.3%,70.7%,86.8%,66.2%,98.8%,77.5%,78.4%,88.6%,-23.5% (active),36%,74%,64.7%,91.8%,68%,88.5%,106%,99.4%,84.9%,85%,84.8%
COc1cc(C2C3=C(COC3=O)N(CCO)c3cc4c(cc32)OCCO4)cc(OC)c1OC (stereo not given),58.5%,45.7%,23.8%,54.3%,60.3%,20.7%,41.3%,-28.8% (active),13.2%,8.21% (active),1.09% (active),21.9%,6.75% (active),41.5%,24.9%,5.64% (active),4.17% (active),-55.6% (active),-4.92% (active),48.2%
COC(=O)C1=C(C)NC(C)=C(C(=O)OCC(C)C)C1c1ccccc1[N+](=O)[O-] (stereo not given),64.8%,58.3%,64.3%,28.3%,80.7%,26.8%,21.9%,50.4%,7.1% (active),43.6%,20.3%,53.1%,61.6%,98.7%,51.8%,82.7%,56.9%,56.5%,112%,48.8%
O=C1N[C@@H]2[C@@H](O)[C@@H](O)[C@H](O)C[C@H]2c2cc3c(c(O)c21)OCCO3,-48.7% (active),-14.3% (active),-9.95% (active),-19.7% (active),-11.9% (active),-14.5% (active),4.9% (active),-29.7% (active),-6.07% (active),-0.799% (active),-2.37% (active),-28% (active),-13.8% (active),3% (active),-8.78% (active),-10.9% (active),-16.7% (active),-13% (active),–,-0.441% (active)
O=C(/C=C/c1ccccc1)Nc1ncc(Cc2ccccc2)s1,26.1%,23.2%,32.4%,30.4%,35%,26.5%,27.8%,12.6%,20.3%,22.6%,15.3%,20.2%,23.7%,18.5%,14.1%,15.4%,26.1%,-34.1% (active),–,2.68% (active)
Cc1ccccc1OCC(O)COc1ccccc1C,102%,101%,83.9%,78.9%,120%,84.4%,80%,102%,85.2%,131%,114%,107%,91.1%,103%,104%,108%,85.1%,114%,–,111%
N#CCC1=NC(c2cccs2)=Nc2ccccc2S1,96.9%,105%,86.6%,79.1%,117%,98.2%,95.6%,90.9%,90.8%,92.5%,91.5%,65.7%,95.9%,86.6%,93.8%,76.4%,86.4%,95.3%,–,98%
C=C1C(=O)O[C@H]2[C@H]1CC/C(CNC(=O)c1cc3ccccc3[nH]1)=C\CC[C@@]1(C)O[C@@H]21,-60.8% (active),14%,-43.3% (active),-73.5% (active),-89.9% (active),-77.6% (active),-60.4% (active),-63.4% (active),-35.7% (active),-35.5% (active),-37.4% (active),-29% (active),-26.2% (active),-46% (active),-7.16% (active),68%,-26.3% (active),-93.8% (active),–,22.4%
C=CCOC(=O)C1=C(C)NC(=O)NC1c1c(Cl)n(C)c2ccccc12 (stereo not given),112%,98.2%,96.9%,80.9%,102%,99.7%,94.3%,101%,-49.5% (active),98.5%,97.9%,81.3%,102%,96%,103%,94.5%,107%,104%,–,99.2%
CCCCCCCCn1ccc2cc(NC(=O)Cn3cc(CN4CCN(CC)CC4)nn3)ccc21,101%,88%,64.1%,47.5%,99.2%,111%,69.6%,90.5%,-41.2% (active),39.3%,2.27% (active),-10.7% (active),83%,94%,81.5%,99.6%,88.6%,66.8%,–,97.7%
